Screening results deposited in PubChem BioAssay by National Center for Advancing Translational Sciences (NCATS).
KDM5B inhibitor: inhibitors of human KDM5B histone demethylase; Potency, µM (series often up to 57.7 µM), most hits filed as inhibitors; 220,000 tested, 2.6% active; Q9UGL1; KDM5B demethylase, FDH-coupled NADH fluorescence (FDH is formaldehyde dehydrogenase); active = well fitted inhibition curve with a large enough effect; also: 0% is about no effect; nearly all actives have a fitted effect of over 70% in size
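Measured: NADH fluorescence change, 30 min, RT. System: KDM5BΔAP 200 nM final, H3K4me3 peptide, α-KG, Fe(II), ascorbate, NAD⁺ plus FDH, pH 7.5 HEPES. Compounds: titrated, 10 min pre-incubation with enzyme.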
The depositor's hits bear a star; i = inactive. This is one part of a sample in which hits are shown more often than they occur. Potency is read from the fitted curve at half-maximal effect.

SMILES	KDM5B inhibitor
Cc1nc(-c2ccc(S(=O)(=O)Nc3c(C)cccc3C)cc2)co1	i
O=C(NCCNC(=O)c1cc2ccccc2[nH]1)C(=O)N1CCCC1	i
Cc1nn(C)c(C)c1CC(=O)Nc1nc(-c2ccc(Cl)cc2Cl)cs1	i
Cc1ccc(-c2nnc([C@H]3CCN(c4ncccn4)C3)o2)cc1	40µM*
O=C(NCCC1=CCCCC1)C1CC(=O)N(c2n[nH]c3ccccc23)C1 (configuration not stated)	25µM*
Cc1ccc(C)c(NC(=O)CCl)c1	i
O=C(CCC1CCN(C(=O)CSc2ncccn2)CC1)NCC1CCCO1 (configuration not stated)	i
COC(=O)c1cccc(OCC(O)CN(C)C(C)c2cccs2)c1 (configuration not stated)	i
COc1cccc(CNC(=O)CCNc2cnc3cnccn23)c1	20µM*
CCOc1ccc(CN(C)C(=O)Cn2c(=O)c3c(ncn3CC)n(Cc3ccccc3)c2=O)cc1	i
CCOc1ccc(NC(=O)c2c(C)nn(-c3cccc(C)c3)c2-n2cccc2)cc1	i
C1CCNC(CN2CCCC2)CC1 (configuration not stated)	i
Cc1noc(-c2nc(-c3cccc(C(F)(F)F)c3)no2)n1	i
O=C(Nc1ccccc1)Nc1ccc(=O)n2c1[C@@H]1C[C@@H](CN(C(=O)COc3ccccc3)C1)C2	i
COc1ccc(-c2cc(C[C@H]3CNCC[C@H]3CC(=O)N3CCOCC3)no2)cc1	i
CCc1cccc(NC(=O)Cn2ccn3nc(-c4ccc(OC)c(OC)c4)cc3c2=O)c1	i
O=C(N/N=C/C(Cl)=C\c1ccccc1)C1CC1	i
COC(=O)C1=C(C(=O)OC)SC(=C(Cl)C(=S)NCc2ccccc2)S1	i
CC(C)c1noc(-c2ccn3c(CNC(=O)c4ccc(F)cc4Cl)nnc3c2)n1	28µM*
COC[C@@H]1CN(c2cnccn2)C[C@H]1C(=O)Nc1cccnc1	28µM*
O=C(Cc1c[nH]c2ccccc12)N1CCC(Oc2ccc(-c3noc(C4CC4)n3)cc2)C1 (configuration not stated)	i
CC(C)Oc1ccc(CNC(=O)Cn2c(=O)nc3n2C(=O)N(c2ccccc2)C3)cc1	i
O=C(NCc1cccs1)c1cc(-c2cccc(C(F)(F)F)c2)c2nncn2n1	50µM*
COc1ccc(CN2CCn3c(nn(-c4ccc(F)cc4F)c3=O)C2)cc1	22µM*
CN(C)c1ccc(-c2nc(C3CC(=O)N(c4ccc(Cl)cc4)C3)no2)cc1 (configuration not stated)	4µM*
SMILES	KDM5B inhibitor
COc1ccccc1CC(=O)N1CCN(c2nc(-c3ccc(Cl)cc3)no2)CC1	i
O=C(NCCc1c[nH]c2ccc(F)cc12)C1CC(=O)N(c2n[nH]c3ccccc23)C1 (configuration not stated)	i
CC(=O)c1c(C)n([O-])c2cc(Cl)c(Cl)cc2[n+]1=O	i
C[S+](=O)([O-])c1ccc(-c2cc(C(=O)NCCc3ccc(Cl)cc3)nn3cccc23)cc1	i
Cc1ccccc1OCC(=O)N1CCC(c2nc3ccccc3o2)CC1	i
COCCNC(=O)c1ccc(CC2CCN(C(=O)CCc3ccc(OC)cc3)CC2)cc1	i
Cc1noc(C)c1-c1nccc2c(=O)cc(-c3ccccn3)oc12	28µM*
O=C(N[C@H]1CCN2C(=O)c3cc(-c4ccccc4F)ccc3NC(=O)[C@H]12)c1cnccn1	i
CS(=O)(=O)OCCCOS(C)(=O)=O	i
Cc1cccc(C)c1NS(=O)(=O)c1cccc(C(F)(F)F)c1	i
CCOC(=O)c1nc2ccccc2nc1N1CCN(c2ccccc2)CC1	i
CCN(CC)S(=O)(=O)c1ccc2[nH]c(=O)cc(C(=O)NC(C3CC3)C3CC3)c2c1	i
CC1(C(=O)NCc2cccnc2)COCc2cnc(Nc3ccccc3)nc21 (configuration not stated)	i
Cn1cc(C(=O)NC2(C)CCS(=O)(=O)C2)c2ccccc21 (configuration not stated)	i
O=c1c2sccc2ncn1Cc1coc(-c2cccc(F)c2)n1	i
CC1CCN(CCNC(=O)c2n[nH]c(=O)c3ccccc23)CC1	i
CC(C)C[C@@H]1N[C@H](C(=O)N2CCCC2)Cc2cn(Cc3ccccn3)c3cccc1c23	i
COCCN(CCOC)CCOc1cccc(C#N)c1	i
COc1ccccc1NC(=O)Cn1c(C)cc(C)c(C#N)c1=O	i
CNC(=O)c1cccc(-c2cnc(Nc3ccc4c(c3)OCCO4)c3c2CCO3)c1	40µM*
Cc1ccc(S(=O)(=O)N2CCC(n3cnnc3C)CC2)cc1C	i
Cc1ccc(C(=O)NCc2cccnc2Oc2ccccc2F)c(=O)n1C	28µM*
COc1ccc(CC(=O)N2CCN(c3cc(-c4ccccc4)[nH]n3)CC2)cc1	i
COc1ccc(NC(=O)c2cc(OC)nc3ccccc23)cc1	i
O=C(c1cc(-c2cccc(C(F)(F)F)c2)c2nncn2n1)N1CCCC1	50µM*
SMILES	KDM5B inhibitor
COc1ccccc1NC(=O)N1CCc2c([nH]c3ccccc23)C1C(F)(F)F (configuration not stated)	i
N[C@H]1CO[C@H]2[C@@H]1OC[C@@H]2n1cc(CC2CCCCC2)nn1	i
COc1ccc(-c2nc(C(=O)NCc3cccnc3)n3ccccc23)cc1	28µM*
CNC(=O)Cn1nc(C(=O)N2CCC3(CC2)[C@H](O)C[C@@H]3O)cc1C	i
CCCC(=O)Nc1scc(-c2ccc(OC)c(OC)c2)c1C(=O)OCC	i
CC(=O)c1ccc(S(=O)(=O)N2CCC(C(=O)Nc3nc4c(s3)CCC4)CC2)cc1	i
Cc1ccc(Cn2c(N3CCC(C(=O)N4CCC(C(N)=O)CC4)CC3)nc3ccccc32)cc1	i
COc1ccc(-c2onc(C)c2C(=O)N2CCC(Cc3ccc(F)cc3)CC2)cc1	i
C=CCNC(=O)NC(=O)COC(=O)c1ccc(COC)cc1	i
O=C(Cc1csc2nc(-c3ccc(Cl)cc3)cn12)NCCc1ccccc1	i
Cc1nnc(NC2CC(c3cc(=O)[nH]c(C4CC4)n3)C2)c2ccccc12 (configuration not stated)	i
O=C1CC(c2noc(-c3ccccc3F)n2)CN1c1ccc(Cl)cc1 (configuration not stated)	i
COc1ccc(C(=O)Oc2ccc3c(=O)c(Oc4ccc(C(C)(C)C)cc4)coc3c2)cc1OC	i
N#CCCN1CCN(C(C(=O)O)c2cn(CC(=O)O)c3ccc(Br)cc23)CC1 (configuration not stated)	i
O=C(Nc1ccc(Cl)cc1Cl)N1CCc2[nH]c3ccc(F)cc3c2C1	32µM*
CCN1CC(c2ccccc2)CC2(CCN(Cc3cnc(SC)nc3)CC2)C1 (configuration not stated)	i
O=[N+]([O-])c1c(Nc2cccc(Cl)n2)ccc2nonc12	i
CN(Cc1ccccc1)C(=O)c1ccc2c(c1)NC(C)(COc1ccccc1)CO2 (configuration not stated)	40µM*
CCn1ccnc1CN(C)C(=O)c1cc(COc2ccc3c(c2)OCO3)[nH]n1	i
O=C(CSc1ccc(Cl)cc1)NNC(=O)C1CCCc2ccccc21 (configuration not stated)	i
COc1cccc(/C=C/C(=O)c2ccc(-c3ccccc3)cc2)c1	i
Cc1ccccc1C(=O)OC(C)C(=O)c1ccc2c(c1)CCC2 (configuration not stated)	i
Cn1cccc1C(=O)N1CCC(Nc2cccnc2)C1 (configuration not stated)	i
CN(C)c1cccc(-c2cc3c(cn2)CN(Cc2cccnc2)CCN3)c1	i
CCCC(=O)Nc1cccc(C(=O)NC(C(=O)O)c2c(C)n[nH]c2C)c1 (configuration not stated)	i
CN(C)C(=O)c1cc2c(s1)CCC(C(=O)N1CCN(c3ccccn3)CC1)C2 (configuration not stated)	28µM*
CC(=O)Nc1cccc(-c2csc(Nc3ccc(C)cc3)n2)c1	i
